Screens: PubChem, The Scripps Research Institute Molecular Screening Center
Most compounds without a hit are left out; they make up all but 3.4% or so of the library.
ADAM10 inh – human ADAM10 inhibitors, primary screen, biochemical, QFRET, HTS; inhibition, % at 7 µM; recombinant ADAM10, EDANS/DABCYL FRET peptide cleavage, 3 h; hit rate 0.62% among 370,000; Disintegrin and metalloproteinase domain-containing protein 10 (Homo sapiens), O14672;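 active means inhibition above a per-campaign cutoff equal to the mean of compounds falling between control-based bounds plus 3 SD, cut at about 20% in these data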;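 further: 0% = DMSO wells while the 100% control is not disclosed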
Target sequence (O14672 214-748 limits assumed): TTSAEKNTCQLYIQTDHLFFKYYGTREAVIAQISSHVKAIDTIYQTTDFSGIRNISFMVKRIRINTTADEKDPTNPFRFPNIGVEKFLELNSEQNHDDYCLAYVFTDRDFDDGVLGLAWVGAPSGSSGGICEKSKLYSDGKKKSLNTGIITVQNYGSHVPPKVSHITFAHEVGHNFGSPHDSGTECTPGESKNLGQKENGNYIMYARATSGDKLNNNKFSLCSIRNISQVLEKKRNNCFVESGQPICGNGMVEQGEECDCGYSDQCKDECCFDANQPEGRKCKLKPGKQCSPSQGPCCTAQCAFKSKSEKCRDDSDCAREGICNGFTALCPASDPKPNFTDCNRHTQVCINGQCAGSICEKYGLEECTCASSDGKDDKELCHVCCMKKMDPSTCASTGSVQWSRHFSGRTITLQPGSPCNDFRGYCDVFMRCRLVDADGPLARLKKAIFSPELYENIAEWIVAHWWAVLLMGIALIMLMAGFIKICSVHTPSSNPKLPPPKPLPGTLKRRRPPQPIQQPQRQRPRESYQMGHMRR
ADAM17 inh – ADAM17 inhibitors, primary screen, biochemical, QFRET; Disintegrin and metalloproteinase domain-containing protein 17 (Homo sapiens), P78536; recombinant ADAM17, EDANS/DABCYL FRET peptide cleavage; inhibition, % at 6.95 µM; hit rate 0.83% among 370,000;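 active means inhibition above the mean of compounds lying between control limits plus 3 SD, set per campaign, cut at about 8.5% in these data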;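 further: 0% = DMSO-only wells as the low control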
PLCb3 inh – human PLC-beta3 inhibitors, primary screen, biochemical, fluorescence; Purified PLC-beta3, fluorogenic substrate; inhibition, % at 12.2 µM; hit rate 0.18% among 370,000; AID 720704, 2013;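 further: 0% = median of compound wells on plate and 100% = full blocker control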
proKLK7 act – proKLK7 zymogen activators, primary screen, biochemical, fluorescence intensity | hit rate 0.9% among 370,000 | Kallikrein-7 (Homo sapiens), P49862 | activation, % at 7 µM | AID 652039, 2013 | purified proKLK7, EDANS-DABCYL substrate fluorescence; 100% is mature enzyme control, 0% vehicle;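 active means activation above the mean of all tested compounds plus 3 SD, computed per campaign excluding outliers beyond control limits, cut at about 13% in these data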
sPLA2-III inh – human group III sPLA2 inhibitors, primary screen, biochemical, QFRET, BODIPY PC-A2 liposome substrate | Group 3 secretory phospholipase A2 (Homo sapiens), Q9NZ20 | QFRET BODIPY PC-A2 liposome hydrolysis, fluorescence | inhibition, % at 12.2 µM | hit rate 0.56% among 370,000;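 active means inhibition above mean plus 3 SD of compounds lying within the high and low control bounds, cut at about 19% in these data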;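 further: 0% = median of test compound wells and 100% = no enzyme DMSO wells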
PLCg1 inh – PLC-gamma1 enzyme inhibitors, primary screen, biochemical, fluorescence, purified enzyme. 1-phosphatidylinositol 4,5-bisphosphate phosphodiesterase gamma-1 (Homo sapiens), P19174. fluorogenic substrate. inhibition, % at 12.2 µM. hit rate 0.84% among 370,000. AID 720700, 2013; in the data active means inhibition above about 9.5%
PLCg1 ctr – PLC-gamma1 enzyme inhibitors, counter-screen for PLC-beta3 inhibitor project, biochemical, fluorescence. shares compounds with PLCg1 inh. purified PLC-gamma1, fluorogenic substrate. inhibition, % at 12.3 µM. hit rate 3.1% among 3,300; in the data active means inhibition above about 9.5%
PLCb3 confirm – PLC-beta3 inhibitor confirmation, biochemical, fluorescence, purified enzyme | AID 743261, 2014 | fluorogenic substrate fluorescence | hit rate 1% among 3,300 | shares compounds with PLCg1 inh | inhibition, % at 12.3 µM
An asterisk follows results filed as active. Unless noted, no stated cut-off is given here; in the data, active means inhibition above about 11%; inactive means the rest.

What do the screens show for `O=C(CNC(=O)c1cncc(Br)c1)Nc1ccc(F)c(F)c1F`?
ADAM10 inh: 0.3; ADAM17 inh: -0.1; PLCb3 inh: -1.1; proKLK7 act: 0.2; sPLA2-III inh: 2.8; PLCg1 inh: 2.5

How did COC(=O)Cn1cnc2sc(C)c(S(=O)(=O)N3CCN(c4ccccc4OC)CC3)c2c1=O do in these assays?
ADAM10 inh: 7.9; ADAM17 inh: 7.4; PLCb3 inh: 10.1; proKLK7 act: -0.2; sPLA2-III inh: 11.9; PLCg1 inh: 10.2*; PLCg1 ctr: -1.5; PLCb3 confirm: -3.2

Results for COC(=O)c1c(-c2c(Cl)cccc2Cl)noc1C(=O)NNC(=O)N(C)C ?
ADAM10 inh: 8.5; ADAM17 inh: 1.4; PLCb3 inh: 1.1; proKLK7 act: 0.0; sPLA2-III inh: -0.1; PLCg1 inh: 9.8*; PLCg1 ctr: 4.0; PLCb3 confirm: -1.3

Results for COc1ccc(/C=N/Nc2nnc(Cc3ccc(OC)c(OC)c3)c(=O)[nH]2)cc1OC ?
ADAM10 inh: 18.3; ADAM17 inh: 3.9; PLCb3 inh: 10.8*; proKLK7 act: 0.8; sPLA2-III inh: -2.5; PLCg1 inh: 4.0; PLCg1 ctr: 2.5; PLCb3 confirm: 3.9

How did Cc1ccc(S(=O)(=O)N2C3CCCCC3O[C@H]2CC(=O)c2ccccc2)cc1 (some centres not stated) do in these assays?
ADAM10 inh: 0.2; ADAM17 inh: 1.1; PLCb3 inh: 2.0; proKLK7 act: -0.4; sPLA2-III inh: -1.9; PLCg1 inh: 2.6

How did COc1ccc(CNC(=O)C2CCN(S(=O)(=O)c3cccc4nsnc34)CC2)cc1 do in these assays?
ADAM10 inh: 7.8; ADAM17 inh: 0.6; PLCb3 inh: -3.9; proKLK7 act: -0.2; sPLA2-III inh: 8.3; PLCg1 inh: 11.0*; PLCg1 ctr: -6.8; PLCb3 confirm: -3.3

What do the screens show for `CCOc1ccc(N(CC(=O)NCCc2ccccc2)C(=O)c2csnn2)cc1`?
ADAM10 inh: -10.1; ADAM17 inh: -1.0; PLCb3 inh: -5.7; proKLK7 act: 0.5; sPLA2-III inh: 13.6; PLCg1 inh: 10.6*; PLCg1 ctr: 2.9; PLCb3 confirm: 0.4

What do the screens show for `Cc1cnn(-c2cc(N/N=C/c3ccccc3F)ncn2)c1`?
ADAM10 inh: 7.3; ADAM17 inh: 5.5; PLCb3 inh: 5.5; proKLK7 act: -0.6; sPLA2-III inh: 4.0; PLCg1 inh: 11.7*; PLCg1 ctr: -6.8; PLCb3 confirm: -2.8

What do the screens show for `COc1ccccc1C(=O)Nc1nnc(-c2ccccc2)s1`?
ADAM10 inh: -23.0; ADAM17 inh: -9.5; PLCb3 inh: -22.2; proKLK7 act: -0.4; sPLA2-III inh: -12.9; PLCg1 inh: -7.6

How did CSc1nc2ccc(Cl)cc2[nH]1 do in these assays?
ADAM10 inh: -1.6; ADAM17 inh: -2.4; PLCb3 inh: -2.4; proKLK7 act: 0.4; sPLA2-III inh: 8.6; PLCg1 inh: 3.9

Results for Cn1c(=O)c2c(nc(N3CCN(c4ccccn4)CC3)n2Cc2ccc(Cl)cc2Cl)n(C)c1=O ?
ADAM10 inh: 11.7; ADAM17 inh: 4.2; PLCb3 inh: 7.4; proKLK7 act: 0.4; sPLA2-III inh: 10.1; PLCg1 inh: 11.1*; PLCg1 ctr: 4.3; PLCb3 confirm: 1.4

What do the screens show for `Clc1cc(Br)ccc1OCCOCCN1CCOCC1`?
ADAM10 inh: 14.7; ADAM17 inh: 6.3; PLCb3 inh: 13.6*; proKLK7 act: -0.2; sPLA2-III inh: -7.4; PLCg1 inh: 13.0*; PLCg1 ctr: -4.3; PLCb3 confirm: -0.2

How did COC(=O)c1ccc(-c2cccc(CN3CCN(c4ncc(Cc5ccccc5)cn4)CC3)c2)cc1 do in these assays?
ADAM10 inh: -15.1; ADAM17 inh: -5.7; PLCb3 inh: 1.0; proKLK7 act: 0.4; sPLA2-III inh: 5.5; PLCg1 inh: 2.5

What do the screens show for `N/C(=N\NS(=O)(=O)c1ccccc1)c1ccccn1`?
ADAM10 inh: -2.5; ADAM17 inh: -2.0; PLCb3 inh: -3.9; proKLK7 act: 0.2; sPLA2-III inh: -0.9; PLCg1 inh: 0.7

Results for CC(=O)CC[C@H]1CC[C@]2(CCCN(C(=O)c3ccc4ccccc4n3)C2)O1 ?
ADAM10 inh: 0.3; ADAM17 inh: 1.3; PLCb3 inh: 2.4; proKLK7 act: 0.3; sPLA2-III inh: 8.5; PLCg1 inh: 0.3

What do the screens show for `CCn1c(=O)cc(OCC(=O)NCc2ccco2)c2ccccc21`?
ADAM10 inh: 2.9; ADAM17 inh: -2.1; PLCb3 inh: -4.8; proKLK7 act: -0.5; sPLA2-III inh: -2.3; PLCg1 inh: 12.2*; PLCg1 ctr: 5.6; PLCb3 confirm: -1.4

What do the screens show for `Cc1ccc(N(C(=O)CCC(=O)Nc2cc(C)on2)C(C(=O)NC2CCCC2)c2ccncc2)cc1` (configuration not stated)?
ADAM10 inh: 11.2; ADAM17 inh: 2.8; PLCb3 inh: 4.0; proKLK7 act: -0.1; sPLA2-III inh: -2.3; PLCg1 inh: 10.4*; PLCg1 ctr: 6.2; PLCb3 confirm: 4.0

How did Cn1c(SCC(=O)Nc2ccc(C(=O)O)cc2)nnc1-c1ccccn1 do in these assays?
ADAM10 inh: -10.4; ADAM17 inh: -2.8; PLCb3 inh: -1.9; proKLK7 act: 0.4; sPLA2-III inh: 16.9; PLCg1 inh: 1.9

How did COc1ccc(S[C@]2(C(=O)N3CCN(C(C)=O)CC3)CC(=O)N(S(=O)(=O)c3ccc(F)cc3)[C@@H]2c2ccc(OC)cc2)cc1 do in these assays?
ADAM10 inh: 13.4; ADAM17 inh: 6.3; PLCb3 inh: 0.3; proKLK7 act: 0.7; sPLA2-III inh: -9.8; PLCg1 inh: 1.8

What do the screens show for `COc1cc(NC(=O)c2cc3cccc(OC)c3o2)cc(C(=O)Nc2cccc(C(F)(F)F)c2)c1`?
ADAM10 inh: 5.7; ADAM17 inh: 1.0; PLCb3 inh: 1.7; proKLK7 act: -0.8; sPLA2-III inh: -5.1; PLCg1 inh: 1.1

How did COC(=O)[C@]12C[C@H](CC(=O)N3CCN(C(=O)c4ccco4)CC3)C(=O)N(Cc3ccccc3)C1=C[C@H](COCc1ccccc1)O[C@@H]2C do in these assays?
ADAM10 inh: -1.9; ADAM17 inh: -2.1; PLCb3 inh: -1.5; proKLK7 act: 0.6; sPLA2-III inh: -5.7; PLCg1 inh: 0.8
